Assay outcomes deposited in PubChem by The Scripps Research Institute Molecular Screening Center.
Many of the other results were omitted from the sample, so hits are more common in it than they were.
SF-1 inh: inhibitors of human nuclear receptor SF-1; Q13285; CHO-K1 Gal4-SF-1 LBD luciferase reporter; inhibition, % at 10 µM; hit rate 0.55% among 65,000;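 active = inhibition above the mean inhibition of all tested compounds plus 3 SD, cut at about 48% in these data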;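 also: 0% = SF-1 transfected cells with DMSO and 100% = mock-transfected cells lacking SF-1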
Target sequence (Q13285 whole entry, looked up, the tested form may be a part): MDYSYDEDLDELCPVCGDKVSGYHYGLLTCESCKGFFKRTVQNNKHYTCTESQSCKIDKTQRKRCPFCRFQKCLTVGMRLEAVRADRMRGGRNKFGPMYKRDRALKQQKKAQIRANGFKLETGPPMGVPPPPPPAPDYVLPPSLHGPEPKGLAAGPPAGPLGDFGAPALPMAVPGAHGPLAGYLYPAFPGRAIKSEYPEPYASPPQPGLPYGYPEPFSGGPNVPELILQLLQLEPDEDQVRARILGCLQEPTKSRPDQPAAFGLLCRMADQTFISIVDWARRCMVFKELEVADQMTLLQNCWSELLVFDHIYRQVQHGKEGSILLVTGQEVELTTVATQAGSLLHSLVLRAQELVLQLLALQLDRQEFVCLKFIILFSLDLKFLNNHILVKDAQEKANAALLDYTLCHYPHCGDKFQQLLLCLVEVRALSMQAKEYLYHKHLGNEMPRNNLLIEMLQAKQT
* marks the source's active call; other numbers are inactive results.

`COc1ccc(OC)c(C(=O)CSc2nc3c(c(=O)n(C)c(=O)n3C)n2C(C)C)c1` gave SF-1 inh 9.
`CC(C(=O)NC1CCCC1)N(Cc1ccc2c(c1)OCO2)C(=O)c1snc(C(N)=O)c1N` (centres undefined) gave SF-1 inh 5.
`Clc1ccc(-n2ncc3c(N4CCCCCC4)ncnc32)cc1` gave SF-1 inh 76*.
`Cc1ccc(S(=O)(=O)c2nc(-c3ccco3)oc2SCC(=O)NCC2CCCO2)cc1` (centres undefined) gave SF-1 inh -8.
Screening CC(=O)Cc1nsc(NC(=O)c2cc(-c3cccc(C(F)(F)F)c3)oc2C)n1 returned SF-1 inh -2.
Screening O=C(Nc1ccc2sccc2c1)c1ccc(Cl)s1 returned SF-1 inh -60.
Screening Cc1nc2ccc3nc(NC(=O)c4ccc(S(=O)(=O)N5CCOCC5)cc4)sc3c2s1 returned SF-1 inh 12.
Screening O=C(COC(=O)c1ccc(S(=O)(=O)N2CCOCC2)cc1)NC1CCCCCC1 returned SF-1 inh 3.
Cc1ccc(-c2nnn(CC(=O)N(Cc3ccco3)C(C(=O)NC(C)(C)C)c3cccs3)n2)o1 (centres undefined) was read as SF-1 inh 14.
For CN(C)c1ccc(-c2nn3c(-c4cccnc4)nnc3s2)cc1 the results were SF-1 inh 4.
CCOC(=O)c1cnc2c(-c3ccccc3)cnn2c1N was read as SF-1 inh -52.
For COc1cc(C(=O)Nc2nnc(-c3sccc3C)s2)cc(OC)c1OC the results were SF-1 inh 6.
For c1ccc(-c2n[nH]c(-c3ccccn3)n2)nc1 the results were SF-1 inh -78.
CCCS(=O)(=O)c1nnnn1-c1cccc(OC)c1 was read as SF-1 inh 58*.
Screening c1ccc(-c2nc(NCc3ccco3)c3ccccc3n2)nc1 returned SF-1 inh 76*.
For Cc1cc(C(=O)Nc2cccc(C(=O)O)c2)oc1C the results were SF-1 inh 69*.
`COc1ccc(N2CCN(CCNC(=O)CCNS(=O)(=O)c3cccs3)CC2)cc1` gave SF-1 inh -10.
COc1ccc2nc(NC(=O)c3ccc(-n4nc(C)cc4C)cc3)sc2c1 was read as SF-1 inh 15.
`O=C(OCC(=O)N1CCCCCC1)c1cccs1` gave SF-1 inh -55.
For COc1ccc2c(c1)sc1nc(-c3ccccc3)cn12 the results were SF-1 inh 89*.
For CSc1nc(=NC(C)=O)ss1 the results were SF-1 inh 18.
Screening CNS(=O)(=O)c1cccc(C(=O)OCC(=O)Nc2ccccc2OC(F)F)c1 returned SF-1 inh 3.
`c1ccc(-c2nc(NCC3CCCO3)c3ccccc3n2)nc1` (centres undefined) gave SF-1 inh 1.
`COC(=O)c1ccc(NC(=O)CN(c2ccc(OC)cc2)S(C)(=O)=O)cc1` gave SF-1 inh -75.
For CCCCOC(=O)C(C)c1c(C)[nH]c(=S)[nH]c1=O (centres undefined) the results were SF-1 inh -5.
COc1ccc(-c2nc(N3CCOCC3)nc3nn4c(C)c(CCC(=O)O)c(C)nc4c23)cc1 was read as SF-1 inh 4.
For O=C(Nc1nc2cc3c(cc2s1)OCO3)C1=COCCO1 the results were SF-1 inh 62*.
`Cc1nc(N2CCN(c3ccccc3)CC2)[nH]c(=O)c1Cc1cccc2ccccc12` gave SF-1 inh 52*.
Screening Cc1cccc(NC(=O)c2oc3c(c2C)C(=O)CC(C)(C)C3)n1 returned SF-1 inh -10.
Screening CC1=CC(=C2C(=O)c3ccccc3C2=O)C=C(C)O1 returned SF-1 inh -42.
For CCCc1nnc(NC(=O)CN2C(=O)C3C4C=CC(C4)C3C2=O)s1 (centres undefined) the results were SF-1 inh -18.
CNC(=O)CCc1nc(-c2ccc(C(C)(C)C)cc2)no1 was read as SF-1 inh 88*.
`N#C/C(C(=O)c1ccccc1)=C1/CCCCCN1` gave SF-1 inh -61.
For Cc1c(NC(=O)c2cc(=O)[nH]c(=O)[nH]2)c(=O)n(-c2ccccc2)n1C the results were SF-1 inh -3.
For COCCn1c(C2CCCCC2)nc2sc3ccccc3c(=O)c2c1=O the results were SF-1 inh -2.
`COCCNc1ncnc2c1cnn2-c1ccc(Cl)cc1` gave SF-1 inh -68.
Cc1ccccc1S(=O)(=O)Cc1ccc(C(=O)N2CCN(c3cccc(C)c3C)CC2)o1 was read as SF-1 inh 82*.
For Nc1nc(-c2ccc3c(c2)OCCO3)cs1 the results were SF-1 inh -64.
`Cc1ccc(S(=O)(=O)N(CCO)c2cc3c(s2)CCCC3)cc1` gave SF-1 inh 30.
For Cc1nc(CNS(=O)(=O)c2ccc3ccccc3c2)cs1 the results were SF-1 inh 11.
CCC(Sc1ccccn1)C(=O)Nc1nnc(C)s1 (centres undefined) was read as SF-1 inh -6.
COc1ccc(S(=O)(=O)N(CC(=O)N2CCN(C)CC2)c2ccc(C)cc2)cc1OC was read as SF-1 inh 0.
O=C1c2ccccc2C(O)N1c1ccc(Cl)cc1 (centres undefined) was read as SF-1 inh 6.
Cc1cccc(-n2ncc3c(N4CC(C)CC(C)C4)ncnc32)c1 (centres undefined) was read as SF-1 inh -51.
`COc1ccc(-c2cc(C(F)(F)F)nc(N3CCN(c4ccccc4)CC3)n2)cc1OC` gave SF-1 inh -12.
COC(=O)c1cc(OC)c(OCc2cc(C(=O)OC)oc2C)c(OC)c1 was read as SF-1 inh 3.
Cc1nnc(SCCN2CCOCC2)n1C was read as SF-1 inh -13.
Screening COc1ccccc1N1CCN(C(=O)C2C3C=CC4(CN(Cc5ccccc5Cl)C(=O)C24)O3)CC1 (centres undefined) returned SF-1 inh 17.
Cc1csc(SCCN2C(=O)c3ccccc3C2=O)n1 was read as SF-1 inh -65.
CCC(NC(=O)Nc1ncccc1C)(C(F)(F)F)C(F)(F)F was read as SF-1 inh -7.
CS(=O)c1nc(-c2ccc(Br)cc2)cc(-c2ccccc2)c1C#N (centres undefined) was read as SF-1 inh 61*.
`c1ccc(CN2CCN(c3ncnc4c3[nH]c3ccccc34)CC2)cc1` gave SF-1 inh 50*.
For O=C(Nc1ccc2oc(-c3ccccc3)nc2c1)c1cccnc1 the results were SF-1 inh -71.
Cc1c(NC(=O)CCC2CCCCC2)c(=O)n(-c2ccccc2)n1C was read as SF-1 inh -10.
Cc1ccc2[nH]c3c(N4CCCCCC4)ncnc3c2c1 was read as SF-1 inh 74*.
Screening CCc1nn(CC(=O)O)c(=O)c2ccccc12 returned SF-1 inh -18.
For O=C(CSc1cn(Cc2ccccc2)c2ccccc12)Nc1nccs1 the results were SF-1 inh -84.
For CC1=CC(C)=Nc2ccc(C)cc2N1 the results were SF-1 inh -76.
